# ALOX12 inhib: inhibitors of human 12-lipoxygenase (ALOX12); P18054; purified 12-hLO, xylenol orange hydroperoxide absorbance; Potency, µM (doses to about 57.1 µM), for inactives: at the top dose activity change, negative = inhibition, most hits filed as inhibitors; 0.12% of 150,000 active; note: potency is the fitted concentration of half-maximal effect; nearly all actives have a fitted effect of over 55% in size
#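 150 nM 12hLO, 25 mM Hepes pH 7.0 + 0.01% Triton X-100; cpd preinc 15 min RT; 40 uM arachidonic acid, 30 min RT; Fe-XO 30 min; A573/A405 ratio as read-out.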
# HPGD inh: blocks human HPGD enzyme activity | purified HPGD, NADH fluorescence kinetic, PGE2 substrate | 4.3% of 150,000 active | P15428 | Potency, µM, for inactives: at the highest dose activity change, negative = inhibition, most hits filed as inhibitors; active = well fitted inhibition curve with a large enough effect, not every such curve was filed as active; inconclusive = small, poorly fitted or top-dose-only effect, or another doubt; inactive = no such curve, though single readings can be large or run the other way; note: potency is the fitted concentration of half-maximal effect
# Target sequence (P15428 whole entry, looked up): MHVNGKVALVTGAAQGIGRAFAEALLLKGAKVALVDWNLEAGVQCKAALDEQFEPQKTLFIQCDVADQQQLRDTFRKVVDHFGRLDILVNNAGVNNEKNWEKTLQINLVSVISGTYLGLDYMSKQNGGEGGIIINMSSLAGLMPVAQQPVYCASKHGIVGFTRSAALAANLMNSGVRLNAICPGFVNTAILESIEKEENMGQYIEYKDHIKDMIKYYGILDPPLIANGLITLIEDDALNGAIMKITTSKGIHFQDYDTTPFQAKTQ
#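 20 nM HPGD preincubated 15 min at room temperature with compound in 50 mM Tris-HCl pH 8, 0.01% Tween 20. Started with 1 mM NAD+ and 30 uM prostaglandin E2; NADH fluorescence (360/450 nm) read 5 times over 30-s intervals, last minus first.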
# PNC assembly inh: perinucleolar compartment assembly inhibition; PC3M PTB-GFP, PNC prevalence imaging, 16 h; hits give low values; activity change (PNC), negative = inhibition, % at 10 µM; 3.1% of 140,000 active; AID 2417;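 active = readout at or below -70, meaning at least 70% loss of cells showing the perinucleolar compartment, a nuclear body marking cancer cells; inconclusive = readout between -30 and a set limit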;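 note: plate controls were DMSO wells for no effect and camptothecin positive control wells for full effect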
#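 Compounds are pinned in duplicate onto adhered PC3M cells stably expressing GFP-tagged PTB and incubated 16 h at 37 C. Cells are then fixed, nuclei stained with Hoechst, and PNC-positive cells counted.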
# IMPase inh: IMPase inhibition in cells | P97697 | CHO-M1 cells, IP1 accumulation, HTRF TR-FRET ratio | inhibition (IP1 accumulation), % at 46.1 µM | 120,000 tested, under 10 active | AID 901; active = well fitted curve in the direction sought with a large enough effect in the signal ratio, not every such curve was filed as active; inconclusive = small, poorly fitted or top-dose-only effect, or a change in a side signal; inactive = no such curve, though single readings can be large or run the other way; the % refers to the signal ratio;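 note: cells stimulated with carbachol in lithium chloride buffer; plate controls were DMSO basal wells for no effect and reference inhibitor wells for full effect; higher means more IMPase inhibition seen as more IP1 and lower FRET ratio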
# Target sequence (P97697 whole entry, looked up): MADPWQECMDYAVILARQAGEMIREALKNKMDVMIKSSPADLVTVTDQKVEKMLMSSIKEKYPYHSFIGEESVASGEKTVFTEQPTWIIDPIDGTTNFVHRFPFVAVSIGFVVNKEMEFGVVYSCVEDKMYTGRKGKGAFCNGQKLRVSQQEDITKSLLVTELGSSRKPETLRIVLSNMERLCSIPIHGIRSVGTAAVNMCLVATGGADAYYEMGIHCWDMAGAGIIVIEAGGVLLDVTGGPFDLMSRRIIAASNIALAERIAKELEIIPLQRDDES
#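 In this qHTS, compounds (final up to 46 uM) act on CHO-M1 cells that are then activated through the M1 receptor with carbachol, in pH 7.4 buffer containing 50 mM LiCl, for 30 min. IP1 accumulation is quantified by the IP-One immunoassay.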
# ALOX15B inhib: 15-hLO-2 (ALOX15B) enzyme inhibition | purified 15hLO-2, xylenol orange hydroperoxide absorbance | Potency, µM (series often up to 57.1 µM), inactives show top-dose activity change, negative = inhibition, most hits filed as inhibitors | 0.56% of 110,000 active; note: potency is the fitted concentration of half-maximal effect; nearly all actives have a fitted effect of over 60% in size
#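 Read-out: hydroperoxide product oxidises ferrous iron, measured as xylenol orange complex via the 573-to-405 nm absorbance ratio after 30 min. Reaction: 50 nM enzyme, 15 min compound preincubation, 45 uM arachidonic acid, 90 min RT, Hepes pH 7.5 with Triton X-100.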
# IMPase Li cell: cell-permeable IMPase inhibitors with lithium potentiation | CHO-M1 cells, IP1 TR-FRET (IP-One), carbachol + lithium | AID 1457 | Potency, µM (titrated, usually from 59.4 µM), for inactives: at the highest dose activity, negative = IMPase inhibition, actives largely listed as inhibitors | 0.35% of 210,000 active;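 note: IP1 builds up when IMPase is blocked and the TR-FRET signal falls; potency is the fitted concentration of half-maximal effect; plate controls were basal vehicle for no effect and high inhibitor control for full effect; nearly all actives have a fitted effect of over 50% in size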
#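 IP1 accumulation measured by competitive TR-FRET in lysed CHO-M1 cells after 30 min compound exposure at 37C, with a small lithium addition to potentiate weak responses. Hill-equation AC50 from ratio and donor-channel data.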
# An asterisk follows results filed as active; ? = inconclusive; / = no result given; [ ] = dose if it differs, or a comment. Shown are actives, neighbours in structure and some others; about 5.3% of the full set was active somewhere. Unless noted, calls come from the whole dose curve; as a rule, active = well fitted curve in the direction sought with a large enough effect; inconclusive = small, poorly fitted or top-dose-only effect, or another doubt; inactive = no such curve, though single readings can be large; an effect the other way counts as inactive or inconclusive. Unless noted, % is set by controls: 0 for no effect and ±100 for the full control effect.
SMILES,ALOX12 inhib,HPGD inh,PNC assembly inh,IMPase inh,ALOX15B inhib,IMPase Li cell
CCCCC(=O)Nc1nnc(C)s1,-1%,1%,56,-5,-6%,-5%[38.3 µM]
CC(=O)c1ccc(NC(=S)NC(=O)c2c(Cl)c(C)nn2C)cc1,3%,-5%,-109*,/,/,-3%
COC(=O)CCCC1=CC2=C(c3ccccc3)C(=O)C(C)(OC(=O)C3CCCC3)C(=O)C2=CO1 (configuration not stated),-18%,-5%,/,/,/,1%
COC(=O)c1cccc(NC(=O)CCc2ccccc2)c1,5%,25µM*,-28,/,/,13%
CCOc1ccc(C(=O)Nc2c(C(N)=O)oc3ccccc23)cc1,-9%,?,-119*,-8,/,4%
N/C(=N\OC(=O)c1cccs1)c1ccccc1,4%,32µM*,-5,/,/,-6%
Cc1cccc(OCC(=O)Nc2ccccc2N2CCCCC2)c1,-2%,-1%,1,-6,1%,43%[38.3 µM]
C#CC1(O)CC(C)N(C)C(C)C1 (configuration not stated),3%,-5%,-91*,0,2%,18%[38.3 µM]
CC(=O)Oc1ccc(N2C(=O)C3C(C2=O)C2(C)C=CC3(C)O2)cc1 (configuration not stated),-20%,13µM*,27,-5,-12%,20%[38.3 µM]
Nc1nc2c(C(=O)NCc3cccs3)nnn2c2cccc(Cl)c12,6%[11.4 µM],-7%,/,/,-1%[11.4 µM],9%
CC(=O)c1cccc(NC(=S)NCCCCc2ccccc2)c1,-22%,/,64,-16,/,/
CCCCCCCn1ccc(=N)cc1,3%,-3%,10,7,1%,39%[38.3 µM]
Cc1n[nH]c(=S)n1/N=C/c1ccc(-c2ccccc2[N+](=O)[O-])o1,-4%,14µM*,-6,0,-8%,17%[38.3 µM]
CC(C)c1nc2sc3c(=O)[nH]cnc3c2c2c1CCC2,1%,?,-84*,/,/,-29%
O=C(COC(=O)[C@H](Cc1c[nH]c2ccccc12)NC(=O)c1cccs1)NCc1ccccc1,-1%,-15%,7,/,/,9%
O=c1c2ccccc2c(-c2ccc(Cl)cc2)nn1-c1ccccc1,0%,-8%,53,0,1%,12%
Cn1c(C2=C(O)CN(c3ccccc3)C2=N)nc2ccccc21,/,/,/,/,/,-3%
Cn1c(=O)cc(NCc2ccccc2)[nH]c1=O,-5%,-17%,-91*,10,7%,8%[38.3 µM]
Cn1ccnc1Sc1nc2ccccc2nc1NS(=O)(=O)c1ccccc1,-18%,22µM*,1,-30,-21%,?
CCCCNC(=O)CSc1cc(=O)n(C)c2ccccc12,3%,14µM*,11,-5,2%,-12%
COc1cc(OC)cc(-c2nnc(SCC(=O)N3CCCCC3)o2)c1,-2%,25µM*,-26,-7,-3%,27%[38.3 µM]
O=C(Nc1ccccc1)NC1(C(=O)NCc2cccs2)CCCCC1,3%,?,-96*,-3[1.84 µM],-3%[11.4 µM],11%[38.3 µM]
O=C(NCCC1=CCCCC1)c1ccc2c(c1)N(Cc1ccccc1)C(=O)CS2,2%,-15%,-84*,12,5%,45%[38.3 µM]
CCn1c(=O)c(C(=O)NNS(=O)(=O)c2ccc(Br)cc2)c(O)c2ccccc21,/,/,/,/,/,13%
COc1cc(/C=C2\SC(N)=NC2=O)ccc1OCC(=O)Nc1ccc(C)cc1,0%,4.5µM*,-19,10,/,-6%
SMILES,ALOX12 inhib,HPGD inh,PNC assembly inh,IMPase inh,ALOX15B inhib,IMPase Li cell
COc1ccc(N2C(=O)C3CC(C)=C(C)CC3C2=O)c(OC)c1 (configuration not stated),3%,-3%,16,6,14%,-12%[38.3 µM]
COc1ccc(-c2cc(=O)oc3cc(OCC(C)=O)ccc23)cc1,0%,32µM*,5,/,/,-1%
O=C(Nc1ccc(NC(=O)c2cc([N+](=O)[O-])ccc2N2CCOCC2)cc1)c1cccs1,/,/,/,/,/,8%
O=C(CSc1ncccn1)NCc1ccc(F)cc1,-1%,-8%,-3,4,9%,9%[38.3 µM]
Cc1oc(-c2cccc(Br)c2)[n+]([O-])c1C,/,/,/,/,/,-11%
O=C(c1cc(-c2cccs2)on1)N1CCN(c2ccc(F)cc2)CC1,1%,-16%,-12,1,11%,-4%[38.3 µM]
COCC(C)n1c(SCC(=O)NNC(=O)c2ccc(F)cc2)nc2ccccc2c1=O (configuration not stated),-2%,-5%,-94*,11,/,4%
CCOC(=O)CSc1nc2ccccc2c(=O)[nH]1,4%,-17%,38,-2,0%,20%[38.3 µM]
Cc1ccc[n+](CC(=O)Nc2nc3ccccc3s2)c1,/,/,/,/,/,24%
CC(C)(C=O)C1=CC(=O)c2ccccc2C1=O,-21%,7.1µM*,-22,?,/,28%
COc1ccc(/C(C)=N\NS(C)(=O)=O)c(OC)c1,3%,?,-84*,/,/,0%
COC(=O)[C@@H](N)Cc1ccc(O)c(O)c1,-2%,-13%,/,0,-4%,6%
COc1ccccc1CNc1ccnc(-c2cccnc2)n1,/,/,/,/,?,8%
O=C(CSc1oc(-c2ccccc2)nc1S(=O)(=O)c1ccc(F)cc1)NCC1CCCO1 (configuration not stated),0%,?,-100*,-4,/,?
O=C(CSc1cccc[n+]1[O-])Nc1cc(S(=O)(=O)N2CCOCC2)ccc1Cl,-1%,-11%,-88*,/,/,-3%
COc1cnc(SCc2ccc(Cl)cc2Cl)nc1Cl,-21%,18µM*,17,7,15%,-7%[38.3 µM]
